Screen size: about 48,000 compounds; about 13,000 (27%) showed an effect of 50% or more. The list shows a part of the results.
These molecules were tested on Wolbachia pipientis (assay: Anti-Wolbachia Cell-Based Screen). Conditions: 5 µM.
Assay type: functional
Set-up: scale not given: in the data most compounds retested in dose-response had high values

Row | Compound | Percent Effect
1 | COCCN1C2(CCN(C(=O)c3cccs3)C2)c2ccccc2S1(=O)=O (stereo not given) | 112.6%
2 | COc1ccc(CNC(=O)CCc2nnc3ccccn3c2=O)cc1 | 126.1%
3 | CCCNC(=O)C(C)NC(=O)Nc1ccccc1SC(F)F (stereo not given) | -20.86%
4 | Cc1n[nH]c(C2CN(Cc3nnc(C4CC4)n3C)CCO2)n1 (stereo not given) | 1.096%
5 | Cc1cc(NC(=O)C(C)NCCn2cccn2)no1 (stereo not given) | 7.799%
6 | O=C(c1ccoc1)N1C[C@@H]2CN(c3ncccn3)C[C@@H]2C1 | -12.12%
7 | COc1cccc(-n2cc(-c3ccnc(N[C@H](CO)C(C)C)n3)cn2)c1 | 4.852%
8 | CC(NC(=O)Nc1ccncc1)c1ccc2c(c1)CC(=O)N2 (stereo not given) | 6.994%
9 | Cc1cc(N2CC[C@H](O)C2)n2nc(C)c(C)c2n1 | -7.079%
10 | Cc1nc(N2CCOCC2)nc2c1COCC21CCN(CC2CC2)C1.O=C(O)C(F)(F)F (stereo not given) | 1.071%
11 | CC(=O)NCC(=O)NCC1(O)CCN(c2cnccn2)C1 (stereo not given) | 78.54%
12 | O=C(Nc1ccnc(OC2CCOC2)c1)c1ccccc1Cl (stereo not given) | 70.82%
13 | c1ccc2oc(N3CCCC4(CCOC4)C3)nc2c1 (stereo not given) | -10.39%
14 | OC(CN1CCC(c2ccn[nH]2)CC1)c1cc(F)ccc1F (stereo not given) | 116%
15 | Cl.c1csc(-c2noc(C3CCCNC3)n2)c1 (stereo not given) | 100.6%
16 | Cc1ccc(-c2cn3c(n2)CO[C@@H](CNCc2cccnc2)C3)cc1 | 0.839%
17 | Cc1nn2c(N3CCCC(C(N)=O)C3)cc(-c3ccccc3)nc2c1C (stereo not given) | -84.47%
18 | CCn1cc(CN2CCC(O)(Cn3ccc4ncccc43)CC2)cn1 | 79.32%
19 | CCS(=O)(=O)NCC1Cn2nnc(-c3ccccc3)c2CO1 (stereo not given) | 4.629%
20 | CN(C)Cc1nc2c(o1)CN(S(=O)(=O)c1cccs1)C2.O=C(O)C(F)(F)F | 113.1%
21 | CC(C)NC(=O)Nc1ccc(CNCc2ccc(OC(F)F)cc2)cc1 | 126.1%
22 | COCCN1CCC(C)(c2cc(O)[nH]n2)CC1 | 107.8%
23 | Cc1ncsc1C(=O)NC1CCN(CC(=O)NCc2ccccc2)CC1 | 0.6366%
24 | CCn1nc(C)c2c1cnn2CC(=O)NC(C)c1cccc(OC)c1 (stereo not given) | 108.9%
25 | COCCNC(=O)CCNc1ccc(Cl)cn1 | -1.356%
26 | CN(C)CCOCc1nnc2n1CCN(c1cnccn1)CC2 | 1.736%
27 | CCN1CCN(C(=O)c2c[nH]c(C(C)C)n2)c2ccccc21 | 16.43%
28 | Cc1ccc(S(=O)(=O)Nc2cnn(C3CCOCC3)c2)cc1C | 113.9%

Row | Compound | Percent Effect
29 | Cc1ccc2oc(C(=O)N3CCC(C(=O)N4CCCC4)CC3)cc2n1 | -8.823%
30 | CCc1c(C)[nH]c(C(C)(N)CC)nc1=O.Cl (stereo not given) | 22.39%
31 | Cc1ccc(N2CCCN(C(=O)c3c(C)oc(C)c3C)CC2)nn1 | 8.16%
32 | Clc1ccc(N2CCN(CCCN3CCCCC3)CC2)nc1 | -9.016%
33 | Cn1cc(S(=O)(=O)Nc2ccc(Cl)cn2)cc1C(N)=O | 6.201%
34 | Cc1ccc(S(=O)(=O)N2C[C@@H]3C[C@@H](NC(=O)C(C)(C)C)[C@@H]3C2)cc1 | -7.611%
35 | Cc1ccc(CCNc2ncc(C)c(-c3ccnn3C)n2)s1 | -9.646%
36 | O=C(Nc1cccn(CC(F)(F)F)c1=O)c1ccc(F)cc1 | 7.272%
37 | Cc1nccn1CCCC(=O)N1CCC(Nc2cccnn2)CC1 | 11.87%
38 | c1ncn(Cc2nnc(C3CCN(C4CCOCC4)CC3)n2C2CC2)n1 | -14.43%
39 | O=C(Cc1ccsc1)N1CCn2cc(Cn3cncn3)nc2C1 | 4.087%
40 | O=C(O)c1ccc2c(CN3CCCC3)c[nH]c2c1 | -9.8%
41 | O=C(c1cnc2ccccn12)N1CCCC(c2ccn[nH]2)C1 (stereo not given) | 107.7%
42 | CCC[C@H]1CN(S(C)(=O)=O)C[C@@H]1NC(=O)CCCn1ccnc1 | 0.7566%
43 | CCCn1nnnc1CSc1nccn1CC | -2.029%
44 | CC(C)OCCN1CCc2cncnc2C1 | -3.318%
45 | Cc1nc2c(c(N(C)C)n1)CCN(C(=O)c1ccc(N)nc1)C2 | 84.83%
46 | O=C(COCc1nc(-c2ccncc2)no1)NC1CCCCC1 | -10.3%
47 | CN(C(=O)OC(C)(C)C)C1CCN(C(=O)c2cc(Cl)c[nH]2)C1 (stereo not given) | 3.471%
48 | O=C(C1CC1)N1C[C@H]2CNC[C@@]2(C(=O)NCCCc2ccccc2)C1 | -23.56%
49 | CS(=O)(=O)NC1CCN(CCc2ccccc2)CC1 | -1.788%
50 | Cc1ccnc(OC[C@@]23CCO[C@@H]2CCN(c2ncccn2)C3)n1.O=C(O)C(F)(F)F | -11.59%
51 | Cc1ccc(S(=O)(=O)NCc2[nH]ncc2Br)cc1C | -4.089%
52 | CC(C)OCCN1CCC(N2CCN(C)C2=O)CC1 | 7.095%
53 | O=C(NCc1cccnc1-n1cncn1)c1cc(Cl)ccn1 | 106.2%
54 | CC(c1cc(O)nc(NC2CCCC2)n1)n1ncc2ccccc2c1=O (stereo not given) | 143.5%
55 | CC(C)c1nc(C2CCCN2Cc2ccncc2Cl)no1 (stereo not given) | 81.18%

Source: ChEMBL document CHEMBL3988442, “University of Dundee, Small-Polar-MMV Screening Library” (2021)
